Nrf2 activator – activators of Nrf2 (ARE) signaling; AREc32 ARE-luciferase reporter (MCF7-derived line), luminescence, 24 h; Potency, µM (series often up to 46.1 µM), most hits filed as activators; 410,000 compounds, 0.31% hits; AID 624171; further: nearly all actives have a fitted effect of over 65% in size
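Quantitative high-throughput format: AREc32 reporter cells, 1000 per well, received compound by pin transfer and were incubated 24 hr at 37 deg C, 5% CO2, before Steady-Glo luminescence detection.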
Nrf2 inh – blocks Nrf2 signaling; A549 ARE-Fluc reporter, luciferase luminescence, 18-24 h; Potency, µM (highest dose often 46 µM), actives largely listed as inhibitors; 360,000 compounds, 2.1% hits; further: nearly all actives have a fitted effect of over 60% in size
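Quantitative HTS in A549 cells stably bearing an antioxidant response element-firefly luciferase construct. Inhibition of Nrf2-driven transcription was scored by luminescence after 18-24 h of compound exposure at 37 °C.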
A549 tox – kills or reduces viability of A549 cells in Nrf2 counter-screen; Potency, µM (series often up to 46 µM), actives largely listed as inhibitors; 390,000 compounds, 0.16% hits; AID 504648; A549 ARE-Fluc cells, CellTiter-Fluor viability, 18-24 h
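A549 ARE_Fluc cells in 5% FBS OPTI-MEM were exposed to compounds in concentration-response for 18-24 h at 37 deg C. Viability was read by CellTiter-Fluor fluorescence (Ex 405/Em 525) after 30 min, before the luciferase read.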
Pin1 inh – human Pin1 inhibition; Q13526; Potency, µM (series often up to 115 µM), usual class: inhibitors; 390,000 compounds, 0.009% hits; AID 504891; Pin1 FP peptide displacement, HiFluor488, 10 min; active means well fitted inhibition curve with a large enough effect in the polarisation, with a control signal flat, not every such curve was filed as active; inconclusive means small, poorly fitted or top-dose-only effect, or effect the other way, or a change in a side signal; inactive means no such curve, though single readings can be large or run the other way; the % refers to the polarisation
Target sequence (Q13526 whole entry, looked up): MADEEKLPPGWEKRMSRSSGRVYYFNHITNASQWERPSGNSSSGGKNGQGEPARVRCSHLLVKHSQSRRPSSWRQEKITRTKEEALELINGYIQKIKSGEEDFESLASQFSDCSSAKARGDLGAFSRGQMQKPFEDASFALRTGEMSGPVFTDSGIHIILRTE
Large screens that a line does not name were inactive. In the library only some 2.2% were active in any assay of this set; here they are far more common. Unless noted, the call rests on the fitted dose curve; in most records, active means well fitted curve in the direction sought with a large enough effect; inconclusive means small, poorly fitted or top-dose-only effect, or another doubt; inactive means no such curve, though single readings can be large; an effect the other way counts as inactive or inconclusive.

Cc1ccc(S(=O)(=O)C(CNC(=O)COc2ccccc2)c2ccco2)cc1 (stereo not drawn)	none (no result: Nrf2 inh)
CCc1ccc(-n2nc(C)c3c(C)cc(=O)n(CC(=O)N(CC)Cc4ccccc4)c32)cc1	none
CCNc1ccc(Br)cc(C(=O)/C=C/c2ccc(Cl)cc2Cl)c1=O	Nrf2 activator inconclusive, Nrf2 inh 25.9µM, A549 tox inconclusive, Pin1 inh inconclusive
FC(F)(F)c1cccc(N2CCN(Cc3nnc(-c4ccc5c(c4)OCO5)o3)CC2)c1	Nrf2 inh inconclusive
CCC1=Nc2cc(C(=O)N3CCC(C)CC3)ccc2Sc2ccc(C)cc21	Nrf2 inh 18.4µM, A549 tox inconclusive
Cc1ccc(-c2cc(C(=O)N(Cc3ccc(C(C)(C)C)cc3)Cc3ccco3)no2)cc1	Nrf2 inh inconclusive
COC(=O)c1nnn(CC(=O)Nc2cc(F)ccc2F)c1C(=O)OC	Pin1 inh inconclusive
CCOC(=O)c1cc(-c2ccc(C)cc2)n(CCC(=O)Nc2ccc(OC)c(OC)c2)c1C	Nrf2 inh 18µM
O=C(Nc1nc2ccccc2n1CCN1CCOCC1)c1ccc(Cn2cc([N+](=O)[O-])cn2)o1	none
Brc1ccc(-c2nnc(-c3cccnc3)c3conc23)cc1	Nrf2 activator 7.08µM
Cc1ccc(C)c(N2CCN(C(=O)c3cc4c(=O)n(Cc5ccco5)ccc4nc3C)CC2)c1	Nrf2 inh inconclusive
COc1ccc(NS(=O)(=O)c2ccc(NC(C)=O)cc2)c(OC)c1	none
Clc1ccc(/C=N/Nc2nnc(Cl)c3ccccc23)cc1	Nrf2 activator 1.3µM
O=C(NCc1ccc(Cl)cc1)C(=O)NCC(c1cccnc1)N1CCN(c2ccc(F)cc2)CC1 (stereo not drawn)	Nrf2 inh 20.6µM
CCOC(=O)C(=CNc1cccnc1Oc1ccc(C)c2c1CCC2)C(=O)OCC	Nrf2 inh 18µM
CC(C)(C)c1ccc(C(=O)Nc2ccc(Cl)cc2)cc1	Nrf2 inh inconclusive
Cc1ccc(-n2c(O)c(C=Nc3cc(C)on3)c3ccccc3c2=O)c(C)c1	Nrf2 inh 23µM, A549 tox inconclusive, Pin1 inh inconclusive
Cc1cc(NC(=O)Cc2ccccc2)c2ccccc2n1	Nrf2 inh 9.2µM
c1coc(-c2nc3ccccc3nc2-c2ccco2)c1	Nrf2 activator 10µM, Pin1 inh inconclusive
C=C1C(=O)O[C@H]2C[C@H]1[C@@H](OC(C)=O)C/C(C)=C/CC/C(C)=C\CC[C@]2(C)O	Nrf2 inh 15µM, A549 tox inconclusive
CC(C)(C)C(=O)OCCNc1nc(-c2cccs2)nc2ccccc12	none (no result: Nrf2 activator)
CCOC(=O)c1cnc(-n2nc(C)cc2C)nc1NNc1nc(-c2ccccc2)cc(-c2ccccc2)n1	Nrf2 inh 8.2µM, A549 tox inconclusive
COc1ccc(C(=O)Nc2ccc(NC(=O)c3ccccc3)cc2)cc1S(=O)(=O)N1CCOCC1	Nrf2 inh inconclusive
COC(=O)c1c(C)[nH]c(C(=O)/C=C/c2ccccc2)c1C	Nrf2 inh inconclusive
CC1CN(S(=O)(=O)c2ccc(C(=O)Nc3nncs3)cc2)CC(C)O1 (stereo not drawn)	none
Cc1ccc(NC(=O)CCS(=O)(=O)c2ccccc2)cc1S(=O)(=O)N1CCCCCC1	Nrf2 inh inconclusive
CCCC(=O)N(CCc1ccc(OC)cc1)Cc1nc2ccccc2c(=O)[nH]1	Nrf2 inh 23µM
COc1cc(NS(=O)(=O)c2ccc([N+](=O)[O-])cc2)c2ncccc2c1	Nrf2 inh inconclusive (no result: Nrf2 activator)
CCc1cccc(NC(=O)C(Cc2ccccc2)n2cccc2)c1 (stereo not drawn)	Nrf2 inh 20.6µM
CC1(c2nnc(Cc3ccccc3)o2)CC(c2ccc(OC(F)(F)F)cc2)=NO1 (stereo not drawn)	Nrf2 inh 23µM
O=C(/C=C/Nc1cccc(O)c1)c1ccccc1	Nrf2 activator 14.1µM, Pin1 inh inconclusive
COc1ccc(CN(C2CC2)S(=O)(=O)c2ccccc2Br)cc1	Nrf2 inh 16µM
CC(C)Cn1c(N)c(C(=O)COC(=O)c2ccccc2Cl)c(=O)n(C)c1=O	none
O=S1(=O)Nc2c(cc(Cl)c3ccc(Cl)nc23)-c2ccccc21	none (no result: Nrf2 activator)
CC(C)(C)OC(=O)Nc1ncnc2c1C(c1ccccc1)c1c(ccc3ccccc13)O2 (stereo not drawn)	none (no result: Nrf2 activator)
O=C1C=CC(=C(c2ccc(O)cc2)c2ccc(O)cc2)C=C1	Nrf2 inh 13µM, A549 tox 23µM
COc1cccc(-n2c(SCc3ccc(F)cc3)nc3c([nH]c4ccccc43)c2=O)c1	none (no result: Nrf2 inh)
Cc1cccc(N2CCN(C3(c4ccccc4)C(=O)c4ccccc4C3=O)CC2)c1C	none
Cn1nnnc1Sc1ncnc2scc(-c3ccc(C(=O)OC(C)(C)C)cc3)c12	none (no result: Nrf2 activator)
Cc1cc(-c2ccc(S(=O)(=O)Nc3ccc(Cl)cc3C)cc2)on1	Nrf2 inh 21µM
C#CC[N+](CC)(CC)CC#Cc1cccc(Cl)c1	Nrf2 inh 10µM
Cc1ccc(NC(=O)Cn2nnc(C(=O)NCCc3ccccc3)c2N)cc1	Pin1 inh inconclusive
Oc1ccccc1C1NN=C(c2ccccc2)S1 (stereo not drawn)	Nrf2 activator 7.1µM, Nrf2 inh inconclusive
Cc1nc2cc(-c3cccc(F)c3)nn2c(N2CCN(C(=O)c3ccco3)CC2)c1C	Nrf2 activator 12.6µM
Cc1c(Cc2ccccc2)c(=O)n2c([nH]c3ccccc32)c1C#N	Nrf2 inh 15µM, Pin1 inh inconclusive
CC[n+]1ccc(/C=C/c2ccc(N(C)C)cc2)c2ccccc21	Nrf2 inh 3.7µM, A549 tox 9.2µM
O=C(Nc1ccccc1N1CCOCC1)c1ccccc1NS(=O)(=O)c1ccc(F)cc1	none
Cc1cc2c(n1-c1ccc(C(=O)NCc3ccccc3Cl)cc1)CCCC2	Nrf2 activator inconclusive
Cc1oc(-c2ccc(Cl)cc2)nc1Cn1c(=O)cc(C)c2c(C)nn(-c3ccccc3)c21	Nrf2 inh inconclusive
COc1ccc(CNC(=O)c2cc3ccccn3n2)c(OC)c1	none
Cn1cc(S(=O)(=O)N2CCc3ccccc32)cc1C(=O)Nc1ccc(Cl)cc1	Nrf2 inh 8.2µM
COC(=O)c1cc(NC(=O)CN(c2cccc(OC)c2)S(=O)(=O)c2ccccc2)ccc1Cl	Nrf2 inh 23µM
CCS(=O)(=O)c1nc(S(=O)(=O)c2ccc(Cl)cc2)c(N2CCOCC2)s1	Nrf2 activator inconclusive
CCN1C(=O)c2ccccc2S(=O)(=O)c2ccc(C(=O)NCc3ccc(C)cc3)cc21	Nrf2 inh inconclusive
COc1ccc2c(c1)c1c(c(=O)n(Cc3ccccc3)c(=O)n1Cc1cccc(Cl)c1)n2C	Nrf2 inh inconclusive
COCCOC(=O)CSc1ncccc1-c1nc2cc(C)c(C)cc2[nH]1	Nrf2 inh 15µM
Cn1c(NC(=O)c2ccc(Br)o2)cc(=O)n(C)c1=O	Nrf2 activator 11µM (no result: Nrf2 inh)
